# About 83,000 compounds went through this panel and 20% of them were active in at least one assay; those are over-represented in the sample as a whole.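 96-well plates, one dose, 48 hours. Percent growth reported; active if below 10.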 A number with no mark means an inactive call. The source made the active and inactive calls.
# Experiments:
# Assay in all cases: NCI-60 one-dose screen, 48 h (100 = growth as untreated, 0 = no growth, -100 = all killed)
# Conditions in all cases: 10 µM unless noted
# [1] = system: RPMI-8226 leukemia
# [2] = system: OVCAR-8 ovarian
# [3] = system: OVCAR-5 ovarian
# [4] = system: OVCAR-4 ovarian
# [5] = system: SK-OV-3 ovarian
# [6] = system: IGROV1 ovarian
# [7] = system: OVCAR-3 ovarian
# [8] = system: HS 578T breast
# [9] = system: NCI/ADR-RES ovarian
# [10] = system: T-47D breast
# [11] = system: BT-549 breast
# [12] = system: MDA-MB-435 melanoma
# [13] = system: SW-620 colon
# [14] = system: MCF7 breast
# [15] = system: HCT-116 colon
# [16] = system: HCC-2998 colon
# [17] = system: KM12 colon
Structure (SMILES),growth [1],growth [2],growth [3],growth [4],growth [5],growth [6],growth [7],growth [8],growth [9],growth [10],growth [11],growth [12],growth [13],growth [14],growth [15],growth [16],growth [17]
[Cl][Ru].c1ccc(-c2cccc(-c3ccccn3)n2)nc1.c1ccc(-c2ccnc3c2ccc2c(-c4ccccc4)ccnc23)cc1,-10.5% (active),68.2%,68.1%,47.3%,46.8%,21.4%,13.8%,13.4%,71.5%,14.2%,7.88% (active),10.5%,40.2%,9.54% (active),36.9%,31.3%,8.28% (active)
COc1ccc(-c2csc(N/N=C/c3c(-c4ccc(S(C)(=O)=O)cc4)nc4ccccn34)n2)cc1,91.4%,103%,108%,105%,136%,115%,124%,118%,110%,87.8%,115%,101%,107%,89.1%,104%,115%,
O=C(CCCN1C(=O)/C(=C/c2ccccc2F)SC1=S)N1CCOCC1,75.1%,99%,94.5%,88.4%,114%,84.4%,112%,99.4%,104%,45.6%,114%,82.7%,95.2%,56.9%,88.7%,119%,85.4%
C[C@@H]1CN(c2ccc3ncc(C#Cc4cncc(C(=O)Nc5ccc(CN6CCN(C)CC6)c(C(F)(F)F)c5)c4)n3n2)C[C@H](C)O1,-2.52% (active),0.405% (active),-35.4% (active),-10.1% (active),-76.5% (active),-5.72% (active),-48.3% (active),-37% (active),-8.65% (active),15%,-27.2% (active),-90.1% (active),-52.3% (active),-64% (active),-71.4% (active),-30% (active),
Cc1cc2nc3c4cc(Cl)ccc4n(CC(=O)NCCN(C)C)c3nc2cc1C,-27.3% (active),55.9%,-16.7% (active),95.7%,106%,56.2%,96.7%,71.9%,55.4%,82%,88.1%,67.9%,-80.8% (active),-19.8% (active),-85.3% (active),82.6%,
O=C(N/N=C/c1ccc(Cl)s1)c1[nH]c2ccc(Br)cc2c1-c1ccccc1,5.6% (active),2.09% (active),52.9%,69.5%,29.6%,19.5%,20.8%,27%,17.2%,64.7%,-18.1% (active),-8.88% (active),25%,7.95% (active),-27.5% (active),19.9%,10.5%
Cn1cc(-c2cc(N)n3nc(-c4cn(C)c5ccc(Cl)cc45)cc3n2)c2cc(Cl)ccc21,88.5%,90.4%,107%,75.1%,123%,88.9%,84.8%,107%,73.5%,90.7%,117%,16.5%,14.6%,17.3%,75.5%,98.4%,60.1%
Cc1ccc(/C=C/c2nn3c(-c4ccco4)nnc3s2)cc1C,109%,88.7%,107%,101%,116%,97.5%,114%,102%,108%,102%,107%,99.4%,98.5%,82.1%,109%,108%,
CCOC(=O)c1csc(NC(=O)CSc2nc3sc4c(c3c(=O)n2-c2ccc(Cl)cc2)CCCC4)n1,92.5%,97.6%,97.9%,103%,135%,89.6%,138%,97.3%,107%,87%,99%,93.6%,103%,84.3%,105%,121%,
CC(=O)Oc1ccccc1C(=O)Nc1ccc(C(=O)/C=C/c2ccncc2)cc1,-25.8% (active),82.4%,64.4%,87.5%,111%,10.3%,33.2%,69.5%,91.8%,53.4%,57.1%,18.2%,0.322% (active),2.69% (active),-72.5% (active),13.3%,
CCN1C(=S)N(c2ccccc2)C2NC(=O)N(/N=C/C=C/c3ccccc3OC)C21 (configuration not stated),92.6%,73.1%,97.7%,81.1%,115%,92.1%,93.9%,78.7%,99.4%,93.3%,94.5%,52.6%,90.4%,62.9%,88%,130%,
COC(=O)C1CN(S(=O)(=O)/N=C2\NC(=O)NC2=C(Cl)Cl)C1,85.2%,99.9%,116%,123%,113%,109%,116%,104%,109%,81%,110%,107%,114%,34.1%,111%,121%,8.89% (active)
Fc1ccc(-c2nc(C(Cl)Cl)nc3cc(-c4ccccc4)nn23)cc1,8.68% (active),-0.748% (active),-12.3% (active),-18.6% (active),-28.9% (active),20.4%,-28.1% (active),-7.41% (active),17.8%,44.3%,52.3%,3.93% (active),-35.7% (active),21.5%,5.36% (active),-34.7% (active),-12% (active)
CCCSc1nc(Nc2ccc(/C(C)=N\NC(N)=S)cc2)c(C#N)c(-c2ccc(OC)cc2)n1,71.9%,30.7%,94.5%,28%,97.3%,81%,67.3%,25.3%,56%,86.6%,82%,70.7%,103%,69.1%,45.3%,110%,84.7%
O=C(CSc1nc2sc3c(c2c(=O)n1-c1ccc(Cl)cc1)CCCC3)N/N=C/c1ccc(F)cc1,97.2%,96.7%,106%,89.8%,116%,104%,133%,115%,104%,109%,116%,86.9%,61.9%,74.7%,99.7%,112%,90.1%
N#Cc1nc(-c2ccccc2)oc1S(N)(=O)=O,46.2%,79.1%,74.1%,84.2%,135%,49.2%,77.4%,95%,82.7%,64.1%,67.6%,42.5%,21.1%,30.9%,46.8%,110%,
COC(=O)C1CCCN(S(=O)(=O)/N=C2\NC(=O)NC2=C(Cl)Cl)C1 (configuration not stated),0.297% (active),105%,130%,119%,106%,107%,122%,110%,111%,68.2%,118%,111%,85.8%,20.4%,97.8%,111%,4.95% (active)
COc1ccc(COc2ccc(/C=C3/C(=O)Nc4cc(Cl)ccc43)cc2)cc1,89.9%,96.3%,96.2%,93.5%,107%,92.4%,102%,89%,94.4%,90.2%,102%,97.6%,95.7%,82.1%,101%,100%,
